The full ranking holds about 110,000 compounds; the median of “z-score” is about -0.1, and the highest 2% start at about 2. The full list was thinned out, with the highest values kept by preference. The source made the active and inactive calls.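 How the source made its calls: active means z-score in the third read window above 3 or below -3; inactive means the rest.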
Target: Metabotropic glutamate receptor 8 (Rattus norvegicus) (UniProt P70579)
Test: rat mGluR8 modulators via GIRK flux, primary screen, cell-based, thallium flux, HTS (AID 488969)
Conditions: HEK293 rat mGluR8, GIRK (G protein-gated inwardly rectifying potassium channel) thallium flux, FluoZin2; at 10 µM; stronger effect = higher value; submaximal glutamate (EC20) added with thallium

Metabotropic glutamate receptor 8 (Rattus norvegicus), sequence (P70579 whole entry, looked up): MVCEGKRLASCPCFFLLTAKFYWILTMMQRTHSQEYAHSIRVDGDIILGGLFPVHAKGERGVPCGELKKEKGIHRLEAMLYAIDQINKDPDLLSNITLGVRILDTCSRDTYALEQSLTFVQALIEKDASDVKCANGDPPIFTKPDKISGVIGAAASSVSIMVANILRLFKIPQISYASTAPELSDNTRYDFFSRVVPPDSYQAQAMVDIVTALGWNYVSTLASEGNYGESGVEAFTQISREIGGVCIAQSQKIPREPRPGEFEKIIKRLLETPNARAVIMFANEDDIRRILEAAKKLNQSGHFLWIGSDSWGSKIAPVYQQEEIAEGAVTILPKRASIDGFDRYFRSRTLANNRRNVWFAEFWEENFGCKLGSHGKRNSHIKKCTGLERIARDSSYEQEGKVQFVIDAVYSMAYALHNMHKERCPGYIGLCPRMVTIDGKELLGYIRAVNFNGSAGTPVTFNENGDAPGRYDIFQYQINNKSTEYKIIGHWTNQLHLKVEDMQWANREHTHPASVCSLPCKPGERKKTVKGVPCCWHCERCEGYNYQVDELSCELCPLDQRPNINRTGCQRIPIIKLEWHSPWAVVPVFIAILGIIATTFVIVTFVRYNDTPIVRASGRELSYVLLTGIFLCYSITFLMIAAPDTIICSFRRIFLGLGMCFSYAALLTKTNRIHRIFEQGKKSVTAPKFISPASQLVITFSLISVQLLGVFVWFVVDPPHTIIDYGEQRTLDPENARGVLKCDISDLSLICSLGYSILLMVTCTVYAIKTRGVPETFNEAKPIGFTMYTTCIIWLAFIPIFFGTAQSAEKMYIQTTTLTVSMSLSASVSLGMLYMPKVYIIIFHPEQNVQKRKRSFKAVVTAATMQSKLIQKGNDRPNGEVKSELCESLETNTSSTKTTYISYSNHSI

Compared with `COc1ccccc1C(OC(=O)c1ccco1)C(=O)NC(C)(C)C` (stereo not given), `COc1ccccc1OC1=NS(=O)(=O)c2ccccc21` is higher in z-score: -0.346 for the first, -0.276 for the second.

Compared with `O=[N+]([O-])c1ccc(-c2nnc(CSc3nc(-c4ccccc4)nc4ccc(F)cc34)o2)cc1`, `O=c1c2ccccc2nc(SCc2nnc(-c3ccccc3)o2)n1-c1ccc(F)cc1F` is lower in z-score: 0.0904 for the first, -0.56 for the second.

First: COc1cc2c(cc1OC)C(COc1ccc3c(C)cc(=O)oc3c1)N(C(=O)c1ccco1)CC2 (stereo not given)
Second: COc1ccc(OC)c(C2C(C(=O)O)c3ccccc3C(=O)N2C)c1 (stereo not given)
The z-score of the first is lower: 0.044 for the first, 0.356 for the second.

Going from `Cc1csc(SCC(=O)N2CCN(S(=O)(=O)c3ccc(Cl)cc3)CC2)n1` to `CCOC(=O)N1CCN(C(=O)c2ccc(CNS(=O)(=O)c3ccc(C)cc3)cc2)CC1`, the z-score falls from 0.756 to -0.952.

Going from `COC(=O)c1cc(-c2cccc(OC)c2)on1` to `COCCNC(=O)c1cc(-c2cccc(OC)c2)on1`, the z-score rises from -1.1 to -0.215.

First: CCOC(=O)c1c(C(F)(F)F)nc2ncccn12
Second: COC(=O)CSc1nc2ccccc2o1
The z-score of the first is higher: -0.534 for the first, -0.541 for the second.

Going from `O=C(c1cnn2c(C(F)(F)F)cc(-c3ccc4c(c3)OCO4)nc12)N1CCCC1` to `COc1ccc(-c2nc3ccccn3c2NCc2ccc3c(c2)OCO3)cc1`, the z-score falls from -0.369 to -1.02.

Going from `O=C(CCCc1c[nH]c2ccccc12)N1CCN(c2ccc(N3CCOCC3)nn2)CC1` to `c1ccc(N2CCN(c3c4c(nc5ncnn35)CCC4)CC2)cc1`, the z-score rises from -0.501 to -0.139.

First: O=C(Nc1ccc2nc3n(c(=O)c2c1)CCCC3)c1ccccc1[N+](=O)[O-]
Second: CN(C)c1cccc(C(=O)Nc2ccc3nc4n(c(=O)c3c2)CCCCC4)c1
The z-score of the first is lower: -0.424 for the first, -0.303 for the second.

Compared with `Cc1cccc(NC(=O)COC(=O)c2ccc3c(=O)n4c(nc3c2)CCC4)c1`, `O=C(COC(=O)c1ccc2c(=O)n3c(nc2c1)CCC3)Nc1ccccc1F` is lower in z-score: 2.19 for the first, -0.441 for the second.

Compared with `CC(C)(C)c1cc(NC(=O)COC(=O)c2ccc3c(=O)n4c(nc3c2)CCC4)n(-c2ccccc2)n1`, `CCOC(=O)c1ccc(NC(=O)c2ccccc2[N+](=O)[O-])cc1` is higher in z-score: -0.264 for the first, -0.169 for the second.

Going from `CC(C)(C)n1nc2c(c1NC(=O)c1ccccc1F)CS(=O)C2` (stereo not given) to `Cc1nonc1OCC(C)(COc1nonc1C)NC(=O)c1ccc(Cl)cc1`, the z-score rises from -0.492 to -0.0555.

Going from `Cc1cc(C(=O)N2CCN(C(c3ccccc3)c3ccccc3)CC2)no1` to `CCCn1nc(-c2ccccc2)c2nc3ccccc3nc21`, the z-score rises from -0.079 to 0.0864.

Compared with `CCCCn1nc(-c2ccccc2)c2nc3ccccc3nc21`, `CCOc1ccc(OCC)c(-c2c(=O)n(OCc3ccccc3Br)c3ccccc3[n+]2[O-])c1` is higher in z-score: -0.013 for the first, 1.8 for the second.

First: CCCn1cc(SCC(=O)NCC2CCCO2)c2ccccc21 (stereo not given)
Second: C=CCn1c(N)c(C(=O)NCC2CCCO2)sc1=S (stereo not given)
The z-score of the first is lower: 0.0527 for the first, 0.129 for the second.

First: COc1cc(SC#N)ccc1N=Cc1c(C)[nH]n(-c2cccc3ccccc23)c1=O
Second: CCOC(=O)c1sc(/N=C/c2c(C)[nH]n(-c3ccccc3)c2=O)c(C#N)c1C
The z-score of the first is lower: -0.32 for the first, -0.156 for the second.

First: N#Cc1c(/N=C/c2cc3ccccc3s2)sc2c1CCC2
Second: Cc1ccc(/C=N/c2sc3c(c2C#N)CCCCC3)o1
The z-score of the first is higher: -0.0332 for the first, -0.0448 for the second.

Compared with `COc1ccccc1CNC(=O)/C=C/c1cc2c(cc1Br)OCO2`, `CCc1ccccc1NC(=O)C(C#N)Cc1cccnc1` (stereo not given) is higher in z-score: -0.0108 for the first, 0.345 for the second.

First: CCCOc1ccc(OCC(=O)c2[nH]c(C)c(C(C)=O)c2C)cc1
Second: CC(=O)c1c(C)[nH]c(C(=O)COc2ccc(C#N)cc2)c1C
The z-score of the first is higher: 0.149 for the first, -0.0197 for the second.

First: O=C1CN(Cc2ccccc2)C(=NCc2ccco2)S1
Second: Cc1cccc(NC(=S)NCC23C=CC(O2)C2C(=O)N(c4ccc(Cl)cc4)C(=O)C23)c1 (stereo not given)
The z-score of the first is lower: -0.501 for the first, -0.343 for the second.

First: CC(=O)NC(=S)Nc1ccc(-c2nc3ccc(C)cc3s2)cc1
Second: COc1cccc(CC(NC(C)=O)C(=O)NC2CCN(c3c4c(nc5ncnn35)CCC4)CC2)c1 (stereo not given)
The z-score of the first is higher: 0.23 for the first, 0.172 for the second.

Compared with `OCCNCCCCOc1ccc(F)cc1`, `CC(C)(C)NCCCCOc1ccc(F)cc1` is higher in z-score: 0.17 for the first, 2.98 for the second.

First: CC(C)(C)NCCOc1ccc(Br)cc1
Second: COc1ccc2cc(S(=O)(=O)NCCCN3CCOCC3)ccc2c1
The z-score of the first is lower: -0.0295 for the first, -0.0146 for the second.

`CCOC(=O)N1CCN(c2cc(=O)n(C3CCCCC3)c(=O)[nH]2)CC1` showed a z-score of 0.0254.

For `Fc1ccc2nc(-c3ccccc3)nc(SCc3nnc(-c4ccccc4)o3)c2c1`, the z-score was 14.3 (active).
For `COc1cccc(-c2cc(C(=O)NC3CCCC3)no2)c1`, the z-score was 5.04 (active).
In the case of `Cc1ccccc1C(=O)Nc1ccc2nc3n(c(=O)c2c1)CCC3`, the z-score was 3.87 (active).
`CCCCCn1nc(-c2ccccc2)c2nc3ccccc3nc21` was tested, and the z-score was 14.9 (active).
`Cc1[nH]n(-c2cccc3ccccc23)c(=O)c1/C=N/c1sc2c(c1C#N)CCC2` was tested, and the z-score was 8.05 (active).
For `Cc1[nH]n(-c2ccc(F)cc2)c(=O)c1/C=N/c1sc2c(c1C#N)CCCC2`, the z-score was 13 (active).
`CC(=O)c1c(C)[nH]c(C(=O)COc2cc(C)cc(C)c2)c1C` was tested, and the z-score was 4 (active).
In the case of `COc1cccc(N2CCN(c3c4c(nc5ncnn35)CCC4)CC2)c1`, the z-score was 5.19 (active).
